Assay results taken from PubChem BioAssay AID686996 (Broad Institute, 2013).
The whole screen tested about 350,000 compounds, of which about 1,900 (0.54%) were called active. The sample holds actives, similar compounds and a random draw of the others, so the mix is not that of the screen. Values without a mark were called inactive.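 Rule for the calls: active = mean inhibition across replicates at least about 35%, with every replicate also reaching that limit (limit read from the data); inconclusive = only one of the two criteria met; inactive = neither criterion met.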

Target: Caspase-6 (Homo sapiens) (UniProt P55212)
Experiment: human caspase-6 inhibitors, primary screen, biochemical, VEID-R110 fluorescence, single point, set 2 (AID 686996);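 note: 0% = median of neutral control wells and 100% = no fluorescence left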
Conditions: purified caspase-6, Z-VEID-R110 cleavage fluorescence; at 12.5 µM; stronger effect = higher value

Sequence of Caspase-6 (Homo sapiens) (P55212 24-179 limits assumed): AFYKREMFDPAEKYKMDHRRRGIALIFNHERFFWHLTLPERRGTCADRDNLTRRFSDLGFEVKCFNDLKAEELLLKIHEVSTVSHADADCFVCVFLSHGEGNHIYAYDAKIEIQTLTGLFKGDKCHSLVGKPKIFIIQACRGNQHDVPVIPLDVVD
Sequence of Caspase-6 (Homo sapiens) (P55212 194-293 limits assumed): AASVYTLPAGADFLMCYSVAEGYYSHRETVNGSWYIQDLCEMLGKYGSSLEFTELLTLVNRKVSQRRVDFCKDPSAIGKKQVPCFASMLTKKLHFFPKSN

SMILES	inhibition
COc1ccc(NS(=O)(=O)c2ccc(Oc3c(C#N)cccc3C#N)cc2)cc1	-1.42%
O=C(C[C@H]1CC[C@@H](NC(=O)c2ccncc2)[C@@H](CO)O1)Nc1ccccc1	1.11%
COc1ccc(NC(=O)N(C)C[C@H]2OCCCC[C@H](C)Oc3ccc(NS(C)(=O)=O)cc3C(=O)N([C@H](C)CO)C[C@@H]2C)cc1	-0.91%
COc1ccc(CN(C)C[C@@H]2Oc3ccc(NC(=O)Nc4ccc(F)cc4)cc3CC(=O)N([C@@H](C)CO)C[C@H]2C)cc1	3.48%
CC(C)n1ncc2c(C(=O)Nc3ccc(CC#N)cc3)cc(C3CC3)nc21	-2.38%
Cc1nc2ccccc2c(=O)n1-c1ccc(F)c(NC(=O)c2cccs2)c1	-0.817%
C[C@@H]1CCCCO[C@H](CN(C)S(=O)(=O)c2cccs2)[C@H](C)CN([C@@H](C)CO)C(=O)c2cc(NC(=O)Nc3ccc4c(c3)OCO4)ccc2O1	-0.622%
C[C@@H]1CN([C@H](C)CO)C(=O)c2cc(-c3cccc(C(=O)N(C)C)c3)cnc2O[C@H]1CN(C)S(=O)(=O)c1ccc(F)cc1	1.95%
COc1cccc(NC(=O)Nc2ccc3c(c2)C(=O)N(C)[C@@H]2CC[C@@H](CC(=O)NCCc4ccccc4)O[C@H]2CO3)c1	1.41%
COCC#Cc1cnc2c(c1)C(=O)N([C@H](C)CO)C[C@H](C)[C@H](CN(C)C(=O)Nc1ccccc1OC)O2	0.658%
O=C(COC(=O)c1ccccc1O)NCc1ccco1	38.4% (active)
O=c1ccc2c(-c3ccccc3S(=O)(=O)O)c3ccc(O)c(O)c3oc-2c1O	87.7% (active)
O=C(CSc1nc(O)c(Cc2ccccc2)c(=O)[nH]1)Nc1nc2c(s1)CCCC2	9.11%
C[C@@H]1CN([C@@H](C)CO)C(=O)Cc2cc(NC(=O)CCN3CCOCC3)ccc2O[C@H]1CN(C)S(=O)(=O)c1ccccc1	-0.675%
CC(C)NC(=O)N(C)C[C@@H]1Oc2ccc(NS(=O)(=O)c3cn(C)cn3)cc2C(=O)N([C@@H](C)CO)C[C@@H]1C	0.64%
Cc1ccccc1-c1ccc2c(c1)O[C@H](CN(C)Cc1ccc(C(=O)O)cc1)[C@@H](C)CN([C@H](C)CO)S2(=O)=O	-3.25%
CN(c1ccccc1)S(=O)(=O)c1cccc(NC(=O)Cc2ccc(Cl)cc2)c1	-0.727%
COC(=O)C[C@@H]1CC[C@@H]2[C@@H](COc3ccc(NC(=O)C4CCOCC4)cc3C(=O)N2C)O1	-2.32%
COc1ccc(C(=O)/C=C/c2ccc(-c3ccccc3)cc2)cc1CSCC(=O)O	63.7% (active)
O=C(COC(=O)c1cnc(Cl)c(Cl)c1)NCc1ccco1	10.4%
CCS(=O)(=O)N1CC2(CN(Cc3cc(F)ccc3F)[C@@H](CO)c3c2c2ccc(OC)cc2n3C)C1	-1.32%
COc1ccc(Cl)cc1N(CC(=O)N1CCCCC1)S(C)(=O)=O	5.56%
COCC(=O)N1[C@@H](CO)[C@H](c2ccccc2)C12CN(C(=O)NC1CCCCC1)C2	-0.716%
COC(=O)c1cccc(NC(=O)c2cccc(N3C(=O)CCC3=O)c2)c1	45% (active)

SMILES	inhibition
COc1ccc(S(=O)(=O)N(CC(=O)N/N=C/c2ccc(C(=O)O)cc2)Cc2ccccc2)cc1OC	3.65%
C[C@@H]1CCCCO[C@@H](CN(C)S(=O)(=O)c2ccccc2)[C@@H](C)CN([C@@H](C)CO)C(=O)c2cc(NS(=O)(=O)c3cn(C)cn3)ccc2O1	2.27%
CC(C)c1ccc(C=NNc2ccc([N+](=O)[O-])cn2)cc1	-4.08%
O=C1C(Cl)=C(Oc2ccccc2)C(=O)c2ccccc21	4.78%
O=C(Cc1ccc(Br)cc1)NCCc1ccccc1	0.216%
COc1cc(C(=O)NCC(c2ccco2)N2CCCC2)ccc1OCc1ccccc1 (configuration not stated)	-1.23%
C[C@H]1CN([C@@H](C)CO)S(=O)(=O)c2ccc(C#Cc3ccccc3)cc2O[C@@H]1CN(C)C(=O)C1CC1	2.82%
COc1ccc(Br)cc1/C=N/Nc1ccc(S(=O)(=O)Nc2ccccc2C(=O)O)cc1[N+](=O)[O-]	49.3% (active)
COc1ccccc1-c1nnc(NC(=O)c2cccc(N3C(=O)CCC3=O)c2)o1	6.24%
O=C(Nc1ccc(F)cc1)N[C@@H]1CC[C@H](CC(=O)N2CCCCC2)O[C@H]1CO	1.55%
CC1CN(C(=O)c2ccccc2NS(=O)(=O)c2cccc([N+](=O)[O-])c2)CC(C)O1 (configuration not stated)	0.082%
COc1ccc(S(=O)(=O)N(C)C[C@H]2Oc3c(NC(=O)CCCCCC(=O)Nc4ccccc4N)cccc3C(=O)N([C@H](C)CO)C[C@H]2C)cc1	-1.7%
CNC(=O)COc1ccc(S(=O)(=O)Nc2ccccc2)cc1	0.091%
O=S(=O)(Nc1ccccc1Cl)c1cccc2nsnc12	51.3% (active)
C[C@@H]1CCCCO[C@H](CN(C)S(=O)(=O)c2cccs2)[C@@H](C)CN([C@@H](C)CO)C(=O)c2cc(NC(=O)Nc3ccc4c(c3)OCO4)ccc2O1	0.247%
Cc1ccc(-c2nn(-c3ccccc3)cc2/C=C2\SC(=S)N(CCCCCC(=O)O)C2=O)o1	49.9% (active)
O=C(C[C@H]1CC[C@@H](NC(=O)Nc2ccc(F)cc2)[C@H](CO)O1)NCc1cccc(F)c1	-1.29%
O=C(Nc1cccc(F)c1)c1coc(=O)c(Br)c1	51.7% (active)
COc1ccc(Cl)cc1N(CC(=O)N/N=C/c1ccc(OCC(N)=O)cc1)S(C)(=O)=O	49.4% (active)
CC(C)(C)S(=O)N1Cc2cc(C(=O)O)nc(-c3cccc(-c4cc5ccccc5o4)c3)c2[C@@H]1CCO (some centres not stated)	37.1% (active)
O=C(O)C(c1ccccc1)N1C(=O)/C(=C\c2ccc(-c3cccc(Cl)c3)o2)SC1=S (configuration not stated)	89.6% (active)
COc1ccc2c3c(n(C)c2c1)[C@@H](CO)N(C)CC31CN(CC2CC2)C1	-5.67%
C[C@H]1CN([C@@H](C)CO)S(=O)(=O)c2ccc(-c3ccncc3)cc2O[C@H]1CN(C)S(C)(=O)=O	-2.14%
Cc1noc(C)c1NC(=O)N(C)C[C@@H]1Oc2ccc(NS(C)(=O)=O)cc2C(=O)N([C@@H](C)CO)C[C@@H]1C	3.77%

SMILES	inhibition
COc1cccc(/C=C2\SC(=S)N(CCCC(=O)N3CCOCC3)C2=O)c1	-1.77%
O=C(CCS(=O)(=O)c1ccc(Br)cc1)NCCc1ccc(Cl)cc1	49% (active)
COc1ccc(S(=O)(=O)Nc2ccc3c(c2)CC(=O)N([C@@H](C)CO)C[C@@H](C)[C@@H](CN(C)C(=O)Nc2c(C)noc2C)O3)cc1	1.08%
O=C(Nc1ccc2c(c1)OCCO2)c1ccoc1	0.545%
C[C@@H]1CN([C@@H](C)CO)C(=O)Cc2cc(NS(C)(=O)=O)ccc2O[C@H]1CN(C)C(=O)Nc1ccccc1	2.54%
CC(C)(O)C#Cc1ccc([C@H]2[C@@H](CO)N3CCCCN(C(=O)c4ccncc4)C[C@H]23)cc1	1.18%
Cc1cccc(S(=O)(=O)N2CC[C@@H]3[C@H]2c2cc(C#Cc4ccccc4F)ccc2N[C@@H]3CO)c1	4.39%
CCN1CCN(C(=O)N[C@@H](C(=O)N[C@@H]2C(=O)N3C(C(=O)O)=C(CSc4nnnn4C)CS[C@H]23)c2ccc(O)cc2)C(=O)C1=O	0.383%
O=C(c1cccc(F)c1)N1CC(=O)N2[C@H](C1)[C@@H](c1ccc(C#Cc3ccc(F)cc3)cc1)[C@@H]2CO	1.71%
C[C@@H]1CN([C@H](C)CO)C(=O)Cc2cc(NC(=O)NC3CCCCC3)ccc2O[C@H]1CN(C)S(=O)(=O)c1ccc(Cl)cc1	0.436%
Cc1ccc(CNC(=O)C2CCN(S(=O)(=O)c3ccc4nc5c(c(C(=O)O)c4c3)CC(C)CC5)CC2)cc1 (configuration not stated)	62.6% (active)
CCOc1ccc(CCN2C(=O)c3cccnc3C2=O)cc1OCC	3.27%
O=C(NC(=O)N1CCOCC1)c1ccccc1	-0.559%
COc1ccccc1C#Cc1ccc([C@@H]2[C@@H](CO)N3CCCCN(S(C)(=O)=O)C[C@@H]23)cc1	-2.85%
Cc1ccccc1NC(=O)CSC(=O)c1ccccc1	1.82%
CCOc1ccc(C(=O)NCC(=O)N2CCCCCCC2)cc1OCC	-0.226%
CC(C(=O)Nc1ccc(O)c(C(=O)O)c1)N1C(=O)/C(=C/c2cccs2)SC1=S (configuration not stated)	27.5%
O=C(O)c1ccc(NS(=O)(=O)c2cccc3nsnc23)cc1	4.06%
O=C(NC1=CC(=O)c2ccccc2C1=O)c1ccccc1	1.17%
COCC(=O)N1CC(=O)N2[C@H](CO)[C@@H](c3ccc(C#CC4CCCC4)cc3)[C@H]2C1	-0.852%
N#CC1=C(N)Oc2[nH]c(=S)[nH]c(=O)c2C12C(=O)Nc1ccccc12 (configuration not stated)	45.4% (active)
O=C1C=CCCN1C(=O)/C=C/c1ccc(F)cc1	6.28%
Cc1cc(C(=O)OCC(=O)N2c3ccccc3NC(=O)C2(C)C)c(C)n1-c1ccccc1	-1.9%
C[C@H](CO)N1C[C@H](C)[C@H](CN(C)S(C)(=O)=O)Oc2ccc(NC(=O)CCCN(C)C)cc2C1=O	-7.82%
